Among all 3,300 compounds or so, fewer than 10 were called active.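 How the source made its calls: active means growth inhibition above 90% in viable cell count at a single dose; inactive means growth inhibition below 90%.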 Only a sample is shown.

This test is described as follows: HT29 colon tumor cell growth inhibition, primary screen, imaging, high content imaging, 24 h, CellTiter-Glo (AID 770).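 On condensed nuclei: share of cells whose nuclear area falls below control median minus 1.5 SD.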 Conditions: HT29 cell number by imaging, at 10 µM, stronger effect = higher value; for condensed nuclei: measured here: percent cells with condensed nuclei.
Where [1] appears, read: measured here: ATP CellTiter-Glo viability.

For `CCOC(=O)c1cc(CC)sc1NC(=O)C1CC1`, the growth inhibition is -8.79% (inactive) and the condensed nuclei was found to be 2.27%. Further, the growth inhibition under setting [1] was found to be -9.23%.

As for `Cc1[nH]c(=O)[nH]c(=O)c1S(=O)(=O)N1CCCC1`, the growth inhibition is 7.67% (inactive) and the condensed nuclei amounted to 3.07%. Moreover, under setting [1], the growth inhibition is -13.2%.

With `Cc1ccc(Oc2nc3c(c(=O)n(Cc4ccccc4F)c(=O)n3C)n2C)cc1`, the growth inhibition was 1.1% (inactive) and the condensed nuclei is 1.09%. Further, the growth inhibition under setting [1] is 5.27%.

On to `O=C1C2ON(c3ccccc3)C(c3cccnc3)C2C(=O)N1Cc1ccccc1` (centres undefined), for which the growth inhibition is 13.7% (inactive) and the condensed nuclei is 2.97%. In addition, the growth inhibition under setting [1] is -16.2%.

For `CC1(C)CC(=O)C2=C(C1)N(Cc1ccco1)C(=O)C2(O)C(F)(F)F` (centres undefined), the growth inhibition is 11% (inactive) and the condensed nuclei worked out at 2.44%. Further, the growth inhibition under setting [1] was found to be -21.1%.

`O=C1OC(Nc2ccc(Br)cn2)c2ccccc21` (centres undefined): the growth inhibition is -21.1% (inactive) and the condensed nuclei is 3.37%. Moreover, the growth inhibition under setting [1] is 2.61%.

Consider `CC(C)Nc1nc(NC(C)C)nc(N(C)n2cnnc2)n1`, for which the growth inhibition is -12.4% (inactive) and the condensed nuclei worked out at 2.84%. Moreover, under setting [1], the growth inhibition was -9.08%.

For `CN1C(=O)c2ccc(N(C)C)cc2C1=O`, the growth inhibition is -24.1% (inactive) and the condensed nuclei was found to be 1.05%. The growth inhibition under setting [1] is -7.32%.

On to `CCN(CC)CCNc1nc(-c2ccco2)c2c(c1C#N)CC(C)(C)OC2`, for which the growth inhibition was 0.38% (inactive) and the condensed nuclei is 4.74%. The growth inhibition under setting [1] is -1.61%.

`COc1ccc(/C(O)=C2/C(=O)C(=O)N(c3ncccn3)C2c2ccc(OC)c(OC)c2)cc1` (centres undefined): the growth inhibition was 59.3% (inactive) and the condensed nuclei is 4.07%. Besides, the growth inhibition under setting [1] was 10.6%.

With `COc1cccc(NC(=O)c2cc(C(=O)Nc3cccc(OC)c3)n(C)n2)c1`, the growth inhibition was -5.68% (inactive) and the condensed nuclei turned out to be 6.71%. In addition, under setting [1], the growth inhibition is 22.7%.

With `COc1cccc2c1C(=O)c1c(O)c3c(c(O)c1C2=O)C[C@@](O)(C(=O)CO)C[C@@H]3O[C@H]1C[C@H](N)[C@H](O)[C@H](C)O1`, the growth inhibition was 84.2% (inactive) and the condensed nuclei stood at 0%. Besides, the growth inhibition under setting [1] came to 0%.

With `COC(=O)CSc1nnc(C)c(=O)[nH]1`, the growth inhibition is -50.8% (inactive) and the condensed nuclei is 0.97%. Moreover, under setting [1], the growth inhibition was -8.35%.

As to `Cc1nc2sc(C#N)c(N)c2c2c1CCCC2`, the growth inhibition was -26.7% (inactive) and the condensed nuclei turned out to be 1.98%. In addition, the growth inhibition under setting [1] is -6.54%.

Take `COc1ccc(OC)c(C2/C(=C(\O)c3ccc(OC)c(Cl)c3)C(=O)C(=O)N2CCN(C)C)c1` (centres undefined): the growth inhibition is -11.2% (inactive) and the condensed nuclei was 3.18%. Besides, the growth inhibition under setting [1] is -7.25%.

Consider `COc1nc(NS(=O)(=O)c2ccc(C)cc2)nc(C)c1Cl`, for which the growth inhibition is 9.89% (inactive) and the condensed nuclei is 2.47%. The growth inhibition under setting [1] amounted to -6.08%.

On to `CN1CCN(CCCN2c3ccccc3Sc3ccc(Cl)cc32)CC1`, for which the growth inhibition was -25.4% (inactive) and the condensed nuclei was determined as 2.59%. Besides, under setting [1], the growth inhibition was found to be -28.5%.

Regarding `COc1ccccc1NC(=O)c1c(C)cc(=O)oc1C`, the growth inhibition was 2.52% (inactive) and the condensed nuclei worked out at 1.89%. For the same molecule, under setting [1], the growth inhibition is -2.65%.

Turning to `C=C(C)CSC1=C(C#N)C(c2ccsc2)CC(=O)N1` (centres undefined), the growth inhibition was -9.27% (inactive) and the condensed nuclei came out at 1.96%. Further, under setting [1], the growth inhibition was -4.29%.

On to `Cc1cc(N2C(=O)C(=O)/C(=C(/O)c3ccccc3)C2c2cccs2)no1` (centres undefined), for which the growth inhibition is -3.8% (inactive) and the condensed nuclei came out at 2.92%. Besides, the growth inhibition under setting [1] is -3.1%.

As for `COc1cc(-c2nn3c(COc4ccccc4)nnc3s2)cc(OC)c1OC`, the growth inhibition was 56.5% (inactive) and the condensed nuclei was found to be 5.76%. Besides, the growth inhibition under setting [1] was found to be 9.54%.

On to `CN(C)CCCN1c2ccccc2Sc2ccc(Cl)cc21`, for which the growth inhibition is 37.5% (inactive) and the condensed nuclei turned out to be 5.79%. In addition, the growth inhibition under setting [1] is 25.5%.

With `CCCCCCc1cc2cc(-c3nnc(-c4ccccc4O)o3)c(=O)oc2cc1O`, the growth inhibition was 47% (inactive) and the condensed nuclei worked out at 6.21%. The growth inhibition under setting [1] is 17.7%.

Turning to `CNC(=O)CC(C(=O)O)c1ccc(OC(C)C)cc1` (centres undefined), the growth inhibition was 14% (inactive) and the condensed nuclei was determined as 2.97%. In addition, under setting [1], the growth inhibition is 5.18%.

As for `COc1cccc2c1C(=O)c1c(O)c3c(c(O)c1C2=O)C[C@@](O)(C(C)=O)C[C@@H]3O[C@H]1C[C@H](N)[C@H](O)[C@H](C)O1`, the growth inhibition is 96.9% (active) and the condensed nuclei turned out to be 8.82%. Also, the growth inhibition under setting [1] is 33.6%.

With `Cc1nc(Nc2ncc3c(n2)CCCC3=O)nc2ccccc12`, the growth inhibition is -21.1% (inactive) and the condensed nuclei turned out to be 3.04%. Also, the growth inhibition under setting [1] was -26.2%.

For `N#C/C(C(=O)NCc1ccco1)=C1/SC(Cc2ccc(F)cc2)C(=O)N1c1ccccc1` (centres undefined), the growth inhibition is 16.5% (inactive) and the condensed nuclei is 7.66%. In addition, under setting [1], the growth inhibition was -3.7%.

Consider `CCCCOc1ccc(CN(C)c2ncnc(N)n2)cc1`, for which the growth inhibition was 56% (inactive) and the condensed nuclei stood at 6.77%. For the same molecule, under setting [1], the growth inhibition is 22.5%.

Turning to `Nc1c2c(nc3ccccc13)N(c1ccccc1)CC2`, the growth inhibition is -26.1% (inactive) and the condensed nuclei stood at 3.19%. In addition, the growth inhibition under setting [1] was -9.66%.

Regarding `FC(F)(F)c1cccc(N2CCc3cn[nH]c32)c1`, the growth inhibition was 21.1% (inactive) and the condensed nuclei was determined as 4.2%. The growth inhibition under setting [1] is -4.43%.

For `CCN(CC)CCNc1nc2c(c(=O)[nH]c(=O)n2C)n1CCOc1ccccc1`, the growth inhibition was -28.8% (inactive) and the condensed nuclei amounted to 2.26%. Further, under setting [1], the growth inhibition is -0.48%.

Take `CN(C)CCCN1c2ccccc2Sc2ccc(C(F)(F)F)cc21`: the growth inhibition is 62.5% (inactive) and the condensed nuclei turned out to be 4.92%. In addition, the growth inhibition under setting [1] is 40.5%.

With `CCN1C(=O)CC(N2CCN(c3ccc(OC)cc3)CC2)C1=O` (centres undefined), the growth inhibition is -5.76% (inactive) and the condensed nuclei was determined as 4.31%. Moreover, the growth inhibition under setting [1] is -6.84%.

Take `N#CC1=C(SCC(=O)c2ccc(Cl)cc2)NC2=C(C(=O)CCC2)C1c1ccco1` (centres undefined): the growth inhibition was 64.2% (inactive) and the condensed nuclei was found to be 20.2%. Also, the growth inhibition under setting [1] was 40%.

Regarding `COc1cccc(C2/C(=C(\O)c3ccc4c(c3)OCCO4)C(=O)C(=O)N2CCN(C)C)c1` (centres undefined), the growth inhibition was 2.52% (inactive) and the condensed nuclei was 1.83%. Besides, the growth inhibition under setting [1] was -0.26%.

With `CCc1nc2sc3c(c2c(=O)o1)CCCC3`, the growth inhibition is -25.2% (inactive) and the condensed nuclei amounted to 2.35%. Moreover, the growth inhibition under setting [1] was -2.13%.

Consider `CCOC(=O)C1CCN(c2nc3ccccc3nc2C(C#N)C(=O)OC(C)COC)CC1` (centres undefined), for which the growth inhibition was -2.37% (inactive) and the condensed nuclei is 15.8%. Moreover, the growth inhibition under setting [1] stood at 11.6%.

For `O=C(O)c1c[nH]c2ccc(S(=O)(=O)N3CCOCC3)cc12`, the growth inhibition is -36.6% (inactive) and the condensed nuclei came to 1.85%. For the same molecule, the growth inhibition under setting [1] was -2.36%.

(Values after PubChem BioAssay AID770 (SRMLSC, 2007).)
